Reference: PubChem BioAssay AID651784 (National Center for Advancing Translational Sciences (NCATS), 2012)
Results filed as inconclusive are left out. Calls of active or inactive are those of the source. Calls come from the whole dose curve; as a rule, active = well fitted inhibition curve with a large enough effect; inconclusive = small, poorly fitted or top-dose-only effect; inactive = no such curve, though single readings can be large or run the other way.

Test: Acumen qHTS Assay for Inhibitors of the mTORC1 Signaling Pathway in MEF (Tsc2-/-, p53-/-) Cells: Hit Validation;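 note: phospho-rpS6 Ser235/236 immunofluorescence normalized to propidium iodide cell count; nearly all actives have a fitted effect of over 65% in size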;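 for activity change, negative = inhibition: cells exposed to compound for 24 hours; plate controls were DMSO for no effect and 7.5 nM rapamycin control for full effect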
Settings: Acumen imaging; activity change, negative = inhibition: at 37.3 µM (top of the series)
Potency is the fitted concentration of half-maximal effect.

| Compound | activity change, negative = inhibition [%] | Potency |
| --- | --- | --- |
| COc1ccccc1C1C=C(c2ccc(Cl)cc2)Nc2nc(-c3ccc(Cl)cc3)nn21 (configuration not stated) | -9.46 | – |
| CC(C)(C)C(=O)Nc1ccc(-c2nc3ccc(NC(=O)C(C)(C)C)cc3[nH]2)cc1 | -3.72 | – |
| O=C(COc1ccccc1-c1nc(-c2ccccc2)no1)Nc1cccc([N+](=O)[O-])c1 | – | 1.04 µM (active) |
| Cc1ccc(-c2nnc(Nc3ccc(O)cc3)c3ccccc23)cc1S(=O)(=O)N1CCCCC1 | -11.6 | – |
| CCn1c(CC2C(=O)N(C)c3ccc(Br)cc32)nc2ccccc2c1=O (configuration not stated) | -27 | – |
| O=C(NC1CCN(Cc2ccccc2)CC1)c1ccc(Cn2c(=O)c3ccccc3n(Cc3ccc(F)cc3)c2=O)cc1 | – | 3.69 µM (active) |
| CCN(CC)CCn1c(=N)n(CC(O)COc2ccccc2C)c2ccccc21 (configuration not stated) | – | 4.65 µM (active) |
| COc1ccc(C)cc1NC(=O)CCNS(=O)(=O)c1cccc2nonc12 | 5.15 | – |
| CCCN(c1ccccc1CC)S(=O)(=O)c1ccc2c(c1)CC(C)N2C(=O)C1CC1 (configuration not stated) | – | 0.521 µM (active) |
| Cn1ccc2c(OCC(=O)Nc3ccc(OC(F)(F)F)cc3)cccc2c1=O | – | 16.5 µM (active) |
| COC(=O)c1ccc(Nc2nnc(-c3ccc(C)c(S(=O)(=O)N4CCN(C)CC4)c3)c3ccccc23)cc1 | -21.5 | – |
| CC(C)N(C(=O)CSc1nc2ccc(Cl)cc2[nH]1)c1ccccc1 | -16 | – |
| O=C(CCOc1ccccc1)N(Cc1cccnc1)c1nc2c(F)cccc2s1 | – | 11.7 µM (active) |
| Cc1nc2nncn2c(NCc2ccc(Cl)cc2)c1C | – | 4.14 µM (active) |
| CCN1CCN(C(=O)Cn2ncc3c4ccccc4n(Cc4c(C)cc(C)cc4C)c3c2=O)CC1 | -17.5 | – |
| COc1ccc(C(=O)N2CCN(C(=O)COc3ccc(Br)cc3)CC2)cc1OC | -17.7 | – |
| COc1ccc(NC(=O)CCS(=O)(=O)c2nc(-c3cccs3)cc(C(F)(F)F)n2)cc1OC | -87.3 | – |
| COc1cc2ncnc(Nc3ccc(F)c(Cl)c3)c2cc1OCCCN1CCOCC1 | -7.44 | – |
| Oc1ccccc1Nc1nc(-c2ccccc2)c2cc(Cl)ccc2n1 | -6.7 | – |
| Cc1cc(C)c(NC(=O)c2sc3nc(C)cc(C)c3c2NC(=O)c2ccccc2)c(C)c1 | -8.54 | – |
| CCc1ccccc1NC(=O)CSCc1cnn(-c2ccccc2)c1-n1cccc1 | 14.7 | – |
| COc1ccc(-c2nc3cc(NC(=O)Cc4ccc(Cl)cc4)ccc3o2)cc1OC | -60.1 | – |
